Measurements reported in PubChem BioAssay (Tox21).
Where “and” joins values, the source holds several entries; their conditions need not be identical. Equal values may be shown once. Records with an inconclusive call do not appear. Entries that show only a call come without a potency. More than one record can exist for a structure, and the calls need not agree. Calls of active or inactive are those of the source. Unless noted, calls follow the shape of the dose curve; as a rule, active = well fitted curve in the direction sought with a large enough effect in the repeat runs; inconclusive = weak or mixed curves; inactive = no such curve, though single readings can be large; an effect the other way counts as inactive or inconclusive.

How the values were obtained:
[1] = qHTS assay to identify small molecule agonists of the hypoxia (HIF-1) signaling pathway - cell viability counter screen (AID 1224844; calls by dose curve; also: nearly all actives have a fitted effect of over 50% in size)
Procedure, shortened: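 Same wells as the HIF-1 reporter screen; ME-180 cells carrying HRE-bla, 17 hr treatment at 37C; CellTiter-Glo luminescence read after 30 min at room temperature.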

[2] = qHTS assay to identify small molecule agonists of H2AX (AID 1224845; active = well fitted activation curve with a large enough effect in the signal ratio in the repeat runs, not every such curve was filed as active; the % refers to the signal ratio)
Procedure, shortened: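 Wild-type CHO-K1 cells plated overnight, then exposed 3 hr at 37C to compounds at 15 concentrations (0.76% DMSO). Lysed, then HTRF anti-pH2AX(S139)-cryptate/anti-H2AX-d2 detection after 24 hr at room temperature; emissions 665 and 620 nm.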

[3] = qHTS assay to identify small molecule agonists of the hypoxia (HIF-1) signaling pathway (AID 1224846; active = well fitted activation curve with a large enough effect in the signal ratio in the repeat runs, not every such curve was filed as active; the % refers to the signal ratio)
Procedure, shortened: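 In ME-180 cells bearing an HRE-bla construct, 17 h treatment with DMSO-dissolved compounds at 37C was followed by CCF4-AM loading to quantify reporter induction.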

[4] = qHTS assay to identify small molecule agonists of H2AX - cell viability counter screen (AID 1224847; calls by dose curve; also: top concentration of the series differs between compounds; nearly all actives have a fitted effect of over 30% in size)
Procedure, shortened: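 Counter-screen for viability: CellTiter-Glo ATP luminescence read after 3 h compound treatment (15-point titration, 0.76% DMSO final) of CHO-K1 cells at 37C, with 30 min room-temperature reagent incubation.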

[5] = qHTS assay to identify small molecule antagonists of the estrogen related receptor (ERR) signaling pathway from Tox21 library (AID 1224848); also: nearly all actives have a fitted effect of over 50% in size
Procedure, shortened: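 Tox21 10K compounds in DMSO tested for ERR pathway antagonism in NTP's ERR cell line; 18 h, 37 C exposure; ONE-Glo luminescence.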

[6] = qHTS RealTime-Glo MT Cell Viability Assay in HepG2 cells - 24 hour (AID 1224867); also: nearly all actives have a fitted effect of over 50% in size
Procedure, shortened: (§1)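 Viability was tracked continuously by NanoLuc luminescence from prosubstrate reduced by living HepG2 cells, at successive time points over 40 h of compound exposure. Cells with reagent were preincubated 5 h at 37 °C before compound addition.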

[7] = qHTS RealTime-Glo MT Cell Viability Assay in HEK293 cells - 32 hour (AID 1224868); also: top concentration of the series differs between compounds; nearly all actives have a fitted effect of over 50% in size
Procedure, shortened: (§2)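 Viability tracked continuously by luminescence as live cells reduce a prosubstrate for NanoLuc; HEK293 cells preincubated 5 h, compound-treated at 37 C, and read at 0, 8, 16, 24, 32 and 40 h.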

[8] = A CellTox Green Cytotoxicity Assay to monitor cytotoxicity in HEK293 cells - 0 hour (AID 1224869); also: nearly all actives have a fitted effect of over 50% in size
Procedure, shortened: (§3)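 Homogeneous no-lysis format: HEK293 cell suspension mixed with CellTox Green reagent, seeded, incubated 5 h at 37 C/5% CO2, then dosed by pintool with compound in DMSO.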

[9] = qHTS RealTime-Glo MT Cell Viability Assay in HepG2 cells - 40 hour (AID 1224870); also: nearly all actives have a fitted effect of over 50% in size
Procedure, shortened: (§4)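 HepG2 cells mixed with RealTime-Glo MT reagents (NanoLuc plus cell-permeant prosubstrate) were seeded at 600 cells/well, incubated 5 h at 37 C/5% CO2, then pinned with compounds in DMSO; nonlytic luminescence tracked viability during 40 h treatment.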

[10] = A CellTox Green Cytotoxicity Assay to monitor cytotoxicity in HEK293 cells - 40 hour (AID 1224871); also: nearly all actives have a fitted effect of over 45% in size; also: potency is read from the fitted curve at half-maximal effect
Procedure, shortened: as §3

[11] = qHTS RealTime-Glo MT Cell Viability Assay in HEK293 cells - 16 hour (AID 1224872)
Procedure, shortened: as §2

[12] = qHTS RealTime-Glo MT Cell Viability Assay in HepG2 cells - 8 hour (AID 1224873); also: nearly all actives have a fitted effect of over 55% in size
Procedure, shortened: as §4

[13] = qHTS RealTime-Glo MT Cell Viability Assay in HEK293 cells - 40 hour (AID 1224874); details: RealTime-Glo luminescence; max response: stronger effect = lower value; also: nearly all actives have a fitted effect of over 50% in size
Procedure, shortened: (§5)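 Measured as luminescence from the same continuously cultured HEK293 wells at successive time points (0, 8, 16, 24, 32, 40 h) after compound addition. Reagent present from seeding; dosing at 5 h; incubation 37 C.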

[14] = A CellTox Green Cytotoxicity Assay to monitor cytotoxicity in HEK293 cells - 24 hour (AID 1224875); also: series mostly up to about 77 µM; nearly all actives have a fitted effect of over 45% in size
Procedure, shortened: as §3

[15] = A CellTox Green Cytotoxicity Assay to monitor cytotoxicity in HepG2 cells - 16 hour (AID 1224876); also: nearly all actives have a fitted effect of over 45% in size
Procedure, shortened: (§6)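 Fluorescent DNA-binding dye, 600 HepG2 cells/well, 5 h preincubation then compound in DMSO; same plates read at 0–40 h, 37 C.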

[16] = qHTS RealTime-Glo MT Cell Viability Assay in HepG2 cells - 32 hour (AID 1224877); also: nearly all actives have a fitted effect of over 55% in size
Procedure, shortened: as §1

[17] = A CellTox Green Cytotoxicity Assay to monitor cytotoxicity in HepG2 cells - 24 hour (AID 1224878); also: nearly all actives have a fitted effect of over 45% in size
Procedure, shortened: as §6

[18] = A CellTox Green Cytotoxicity Assay to monitor cytotoxicity in HepG2 cells - 40 hour (AID 1224879); also: nearly all actives have a fitted effect of over 40% in size
Procedure, shortened: as §6

[19] = qHTS RealTime-Glo MT Cell Viability Assay in HEK293 cells - 0 hour (AID 1224880)
Procedure, shortened: as §5

[20] = target: Thyrotropin receptor (Homo sapiens) (UniProt P16473); experiment: qHTS assay to identify small molecule agonists of the thyroid stimulating hormone receptor (TSHR) signaling pathway (AID 1224843; calls by dose curve; also: nearly all actives have a fitted effect of over 45% in size)
Sequence of Thyrotropin receptor (Homo sapiens) (P16473 whole entry, looked up): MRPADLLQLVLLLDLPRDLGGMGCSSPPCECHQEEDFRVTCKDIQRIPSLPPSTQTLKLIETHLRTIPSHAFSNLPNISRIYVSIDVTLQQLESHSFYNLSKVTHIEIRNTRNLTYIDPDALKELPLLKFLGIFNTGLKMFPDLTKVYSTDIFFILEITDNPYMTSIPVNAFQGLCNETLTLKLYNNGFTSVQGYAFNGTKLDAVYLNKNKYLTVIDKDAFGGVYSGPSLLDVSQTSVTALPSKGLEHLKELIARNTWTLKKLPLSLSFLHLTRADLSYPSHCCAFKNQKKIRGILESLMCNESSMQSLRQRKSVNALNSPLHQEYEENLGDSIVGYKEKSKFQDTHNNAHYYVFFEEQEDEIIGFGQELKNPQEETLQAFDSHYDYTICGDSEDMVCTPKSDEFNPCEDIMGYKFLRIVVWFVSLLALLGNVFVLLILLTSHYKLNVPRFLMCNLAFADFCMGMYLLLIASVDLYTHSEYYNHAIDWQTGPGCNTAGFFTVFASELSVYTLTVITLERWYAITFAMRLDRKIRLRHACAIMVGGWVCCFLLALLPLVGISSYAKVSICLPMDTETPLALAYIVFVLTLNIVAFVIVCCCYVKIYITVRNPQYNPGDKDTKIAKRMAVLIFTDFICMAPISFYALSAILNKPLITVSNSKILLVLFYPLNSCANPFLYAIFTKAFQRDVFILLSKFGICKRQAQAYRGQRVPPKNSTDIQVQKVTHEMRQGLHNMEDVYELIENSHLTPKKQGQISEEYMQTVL
Procedure, shortened: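 Using 15 concentrations per compound in triplicate, cAMP production was monitored in TSHR-HEK293 cells after 30 min compound incubation at RT; HTRF reagents followed, with fluorescence intensity recorded after 1 h.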

Compound | outcome [1] | outcome [2] | outcome [3] | outcome [4] | outcome [5] | Potency [6] | Potency [7] | outcome [8] | outcome [9] | Potency [10] | Potency [11] | Potency [12] | max response [13] | Potency [14] | outcome [15] | outcome [16] | Potency [17] | Potency [18] | outcome [19] | outcome [20]
Cc1ccc(C(C)C)c(O)c1 | inactive | inactive | inactive | inactive | inactive | inactive | inactive | inactive | inactive | inactive | inactive | inactive | -11.7% (inactive) and 0.827% (inactive) | inactive | inactive | inactive | inactive | inactive | inactive | 
CN(C)CCOC(=O)COc1ccc(Cl)cc1 | inactive | inactive |  | inactive | inactive | inactive | inactive | inactive | inactive | inactive | inactive | inactive | -6.44% (inactive) and 0.203% (inactive) | inactive | inactive | inactive | inactive | inactive | inactive | inactive
CCCCCCCCCCO | inactive | inactive | inactive | inactive |  | inactive | inactive | inactive | inactive | 24.6 µM (active) and inactive | inactive | inactive | 1.72% (inactive) and 1.45% (inactive) |  | inactive | inactive | inactive | inactive | inactive | inactive
CCCCOC(=O)c1ccc(N)cc1 | inactive | inactive |  | inactive |  | inactive | inactive | inactive | inactive | inactive | inactive | inactive | 0.814% (inactive) | inactive | inactive | inactive | inactive | inactive | inactive | inactive
